The list is not random: actives were taken first. Their share in the collection is about 19%.
HT1080 IDH1KD tx = toxicity to HT-1080 IDH1 knockdown cells (counter line). HT-1080 IDH1 knockdown viability, ATP luminescence, 48 h. Potency, µM (highest dose often 46.1 µM), for inactives: top-dose activity, negative = toxicity, usual class: cytotoxic. hit rate 2% among 360,000;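 note: potency is the fitted concentration of half-maximal effect; 0% = DMSO wells and -100% = cell-free medium wells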
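After a 2 h attachment period, IDH1KD HT-1080 cells took pin-transferred compound for 48 h at 37 °C; ATP-based luminescence after 10 min room-temperature reagent incubation reported viability.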
DT40 TDP1 no CPT = qHTS for Inhibitors of human tyrosyl-DNA phosphodiesterase 1 (TDP1): qHTS in cells in absence of CPT | DT40 Tdp1-/- hTDP1 cells, no CPT, ATP luminescence, 48 h | hit rate 15% among 420,000 | Potency, µM (top dose mostly 46.2 µM), inactives show at the highest dose activity change, negative = growth inhibition, hits mostly inhibitors; note: potency is the fitted concentration of half-maximal effect; nearly all actives have a fitted effect of over 55% in size
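A cellular qHTS used chicken DT40 cells lacking endogenous Tdp1 but carrying stably transfected human TDP1. Compounds were applied without camptothecin, and cell growth kinetics were judged by ATP-dependent luminescence after ≥48 hr.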
TDP1 cell CPT = growth inhibition of DT40 Tdp1-/-;hTDP1 cells with camptothecin (screen for TDP1 inhibitors); chicken DT40 Tdp1-/-;hTDP1 cells + 20 nM CPT, ATP luminescence, 48 h; Potency, µM (titrated, usually from 46.2 µM), inactives show at the top dose activity change, negative = growth inhibition, most hits filed as inhibitors; hit rate 12% among 420,000; AID 686979; note: potency is the fitted concentration of half-maximal effect; nearly all actives have a fitted effect of over 55% in size
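Chicken DT40 Tdp1-/- cells stably complemented with human TDP1 were seeded at 400 cells/well in medium containing 20 nM camptothecin, exposed to pin-transferred compounds, and grown at 37 °C for at least 48 hr. Viability was read as ATP luminescence.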
IL1B secr inh = inhibitors of inflammasome signaling (IL-1 beta secretion). THP-1 LPS/ATP IL-1B secretion, AlphaLISA, 16 h; active compounds read low. activity change, % at 57.5 µM. hit rate 4.7% among 360,000. AID 743279; in the data active = activity change below about -50%; inconclusive = mostly about -30% to -49%
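THP-1 cells pretreated 1 hr with compounds (up to 57.5 uM final), then stimulated with LPS (250 ng/mL final) plus ATP (1.25 mM final); secreted IL-1B measured by AlphaLISA after 16 hr, decreased signal indicating inhibition.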
HT1080NT lethal = kills 2HG-producing HT-1080-NT fibrosarcoma cells | AID 686970 | HT-1080-NT fibrosarcoma viability, CellTiter-Glo ATP luminescence, 48 h | Potency, µM (doses to about 46.1 µM), without a hit: at the highest dose activity, negative = less viability, most hits filed as cytotoxic | hit rate 1.6% among 360,000;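 note: NT is the 2HG producing partner of a matched IDH1 knockdown line; potency is the fitted concentration of half-maximal effect; 0% = DMSO-treated cells and -100% = media-only wells without cells; nearly all actives have a fitted effect of over 55% in size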
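HT-1080-NT fibrosarcoma cells (2HG-overproducing), 750 cells/well in RPMI with 5% FBS, dosed after 2 h and incubated 48 h at 37C. CellTiter-Glo luminescence normalized to DMSO and no-cell wells; concentration-response curves fitted and classed.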
ELG1 DNA repair = blocks ELG1-dependent DNA repair in HEK293T cells; HEK293T ELG1-luciferase reporter, luminescence, 16 h; DNA damage induced by 5-fluorouridine; Potency, µM (doses to about 46.1 µM), inactives show at the highest dose activity change, negative = inhibition, usual class: inhibitors; hit rate 2.3% among 330,000; AID 504467; note: potency is the fitted concentration of half-maximal effect; nearly all actives have a fitted effect of over 55% in size
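5-Fluorouridine DNA damage + compound/DMSO, 2,000 cells/well, 16 h, 37 °C/5% CO2. ONE-Glo, 30 min RT, luminescence. Readout = decrease in reporter signal.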
The depositor's hits bear a star; ? = inconclusive; / = no result shown. Unless noted, calls come from the whole dose curve; as a rule, active = well fitted curve in the direction sought with a large enough effect; inconclusive = small, poorly fitted or top-dose-only effect, or another doubt; inactive = no such curve, though single readings can be large; an effect the other way counts as inactive or inconclusive. Unless noted, % is set by controls: 0 for no effect and ±100 for the full control effect.

SMILES | HT1080 IDH1KD tx | DT40 TDP1 no CPT | TDP1 cell CPT | IL1B secr inh | HT1080NT lethal | ELG1 DNA repair
Cc1ccc(C)c(S(=O)(=O)Nc2ccc3[nH]c(=O)[nH]c3c2)c1 | -17% | ? | ? | 11 | 2% | -1%
C#CCN(C[C@@H]1[C@@H](OC(=O)NC2CC2)[C@@H](OC(=O)NC2CC2)Cn2c(=O)n(CCCCCC)c(=O)n21)S(=O)(=O)c1ccc(C)cc1 | -14% | 18µM* | ? | -1 | -19% | /
O=C(NCC(F)(F)F)C1C(=O)Nc2ccccc2C(=O)N1Cc1ccccc1 (stereo unspecified) | 21% | -6% | 0% | 67 | 23% | /
CCOC(=O)c1ccccc1NC(=O)NCc1cccn1Cc1ccc(F)cc1 | / | 23µM* | 23µM* | / | / | /
COc1ccc(C2=NN(C(=O)CCC(=O)O)C(c3ccc(Br)cc3)C2)cc1 (stereo unspecified) | 0% | -9% | -19% | -12 | 6% | -4%
Cc1ccc(N2N=C(c3ccc(F)cc3)CC2c2ccco2)cc1 (stereo unspecified) | -3% | ? | 18µM* | 9 | 9% | 15%
COc1ccc([C@H]2[C@H]3C=CC[C@@H](C)[C@@H]3C(=O)N2Cc2ccccc2)cc1Cl | -2% | 16µM* | ? | 46 | -26% | 1%
C#CC[N+](C)(C)CCCCCCCCCC | 12µM* | 2.3µM* | 2.1µM* | -80* | ? | ?
Cc1ccccc1-c1nc(S(=O)(=O)c2ccc(Cl)cc2)c(NCCN2CCOCC2)o1 | ? | ? | ? | -52* | -3% | -23%
COc1ccc(NC(=O)CS(=O)(=O)Cc2ccccc2)c([N+](=O)[O-])c1 | -3% | -6% | 0% | -10 | -7% | 20%
Cc1ccc(CNC(=O)COC(=O)c2ccccc2OCC(=O)Nc2ccc(Br)cc2)cc1 | -4% | -10% | -29% | / | -4% | /
COCCCNC(=O)CCCn1c(=O)c2ccccc2n(CC(=O)Nc2ccc(C)cc2Cl)c1=O | / | -10% | -27% | / | / | /
COC(=O)COc1ccc(-c2nn(C)c(=O)c3ccccc23)cc1 | 10% | -19% | -3% | 7 | 0% | 1%
O=C(CCn1cnc2ccccc21)N/N=C/c1ccccc1O | ? | 23µM* | ? | 253 | ? | ?
O=C(NC(=O)c1ccccc1O)c1ccc(C(F)(F)F)cc1 | 15µM* | 7.3µM* | 12µM* | -69* | 13µM* | ?
COc1cccc(N2CCN(c3ncnc4c3cnn4-c3ccc(C)cc3C)CC2)c1 | ? | 2.6µM* | 1.8µM* | -79* | 23µM* | 3.3µM*
CCc1ccccc1Nc1nn2c(=O)c3ccc(C(=O)NCc4ccccc4OC)cc3nc2s1 | / | ? | 12µM* | / | / | /
CCOC(=O)C1CCCN(C(=O)CSc2nc(C)cc(C)n2)C1 (stereo unspecified) | 14% | -12% | 1% | 0 | 19% | 10%
CN(C)S(=O)(=O)c1ccc2nnn(OCC(=O)NC34CC5CC(CC(C5)C3)C4)c2c1 | 1% | 26µM* | ? | 13 | 1% | -2%
CCOc1ccc(N(C)S(=O)(=O)c2cc(-c3cc(C)no3)ccc2C)cc1 | ? | ? | ? | -19 | -15% | ?
O=P(O)(O)OCC(O)CO (stereo unspecified) | / | 0% | -10% | / | / | /
CCOC(=O)c1ccc(NC(=O)CSc2c(C(C)C)cnc3c2c(=O)n(C)c(=O)n3C)cc1 | / | -16% | -13% | / | / | /
O=C(Nc1ncccc1O)c1cccc(S(=O)(=O)N2CCc3ccccc32)c1 | -2% | ? | ? | 20 | 1% | 1%
